Results as given in PubChem BioAssay (EPA / NIEHS).
Calls of active or inactive are those of the source. Rule for the calls: active = hit-call score of the fitted dose curve at least 0.9, where 1 is the maximum; inactive = score below 0.9.

These compounds were tested on Interferon-inducible T-cell alpha chemoattractant (ITAC), CXCL11 (gene 6373) (assay: BSK_BE3C_ITAC: BioMAP Diversity Plus: BE3C Assay for Interferon-inducible T-cell alpha chemoattractant (ITAC) Biomarker Activity (AID 2284279)). Conditions: primary human bronchial epithelial cells.
Protocol: BSK_BE3C is a cell-based, multiplexed-readout assay that uses bronchial epithelial cell, a human lung primary cell, with measurements taken at 24 hours after chemical dosing in a 96-well plate.BSK_BE3C_ITAC is an assay component measured in the BSK_BE3C assay. It measures I-TAC antibody related to regulation of gene expression using ELISA technology.Data from the assay component BSK_BE3C_ITAC was analyzed at the endpoint, BSK_BE3C_ITAC, in the positive analysis fitting direction relative to DMSO as the negative control and baseline of activity. Using a type of binding reporter, gain or loss-of-signal activity can be used to understand protein changes. To generalize the intended target to other relatable targets, this assay endpoint is annotated to the 'cytokine' intended target family, where the subfamily is 'chemotactic factor'.
The levels of cell surface (or secreted, indicated by the prefix "s") biomarker endpoints were measured by ELISA. Overt cytotoxicity to cells in confluent adherent cultures (all systems other than the BT system) was assessed by measuring total protein levels using sulforhodamine B (SRB) staining in parallel cultures at the time of biomarker measurements, indicated as SRB endpoints. For proliferation assays for adherent cell types, individual cell types are cultured at sub-confluence and relative cell numbers quantified by SRB staining at time points optimized for each system (48 h: 3C and CASM3C systems; 72 h: BT and HDF3CGF systems; 96 h: SAg system). SRB was performed by staining cells with 0.1% SRB after fixation with 10% TCA and reading wells at 560 nm.Viability and proliferation of PBMC (T cells) was quantified by Alamar Blue reduction for the SAg and BT systems. For PBMC viability (referred to as PBMC Cytotoxicity within the assay endpoint names), cells were plated (75,000/well in a 96-well plate) and then chemical samples added for 1 h before addition of activators, SEB and TSST-1 (20 ng/mL final concentration each). Cells were incubated for 90 h. Then, Alamar Blue (20 uL/well) (Invitrogen, Cat DAL1100) was added for 6 h, and the plates were read with a fluorescence microplate reader at 546/580 nm (excitation/emission). For PBMC proliferation, cells were plated and activated as above but incubated for only 16 h prior to addition of Alamar Blue. Plates were read after 6 h.

outcome, inactive:
C=CCOC(=O)CCC1CCCCC1
OC[C@H]1O[C@H](O[C@]2(CCl)O[C@H](CCl)[C@@H](O)[C@@H]2O)[C@H](O)[C@@H](O)[C@H]1Cl
CC(=O)OCCC(C)CC(C)(C)C (configuration not stated)
Cc1cc(C2(c3cc(C)c(O)cc3C)OS(=O)(=O)c3ccccc32)c(C)cc1O
CCC(=O)OCc1ccccc1
C[C@H]1C[C@@H]2[C@H]([C@@H](O)C[C@@]3(C)[C@H]2CC[C@]3(O)C(=O)CO)[C@@]2(C)C=CC(=O)C=C12
OC1OC[C@@H](O)[C@H](O)[C@H]1O (some centres not stated)
CC(=O)[C@H]1CC[C@H]2[C@@H]3CC=C4C[C@@H](O)CC[C@]4(C)[C@H]3CC[C@]12C
NCCNCCN
COc1cc(C=O)ccc1OC(=O)C(C)C
CC[Si](OC(C)=O)(OC(C)=O)OC(C)=O
Nc1cc([N+](=O)[O-])ccc1O
